# Sampled rows, rich in hits. Any-hit rate of the full collection: about 19%.
# KB-V1 MDR tox: KB-V1 MDR subline cytotoxicity; actives 3.4% (n = 400,000); KB-V1 MDR cells viability, CellTiter-Glo, 72 h; Potency, µM (highest dose often 46.1 µM), actives largely listed as cytotoxic; note: nearly all actives have a fitted effect of over 60% in size
#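 Compound-treated KB-V1 multidrug-resistant cells, 72 h, 37 degrees C; viability by CellTiter-Glo. Fitted qHTS curves give the values.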
# KB-3-1 cytotox: KB-3-1 parental cell cytotoxicity | KB-3-1 viability, CellTiter-Glo ATP luminescence, 72 h | Potency, µM (top dose mostly 46.1 µM), most hits filed as cytotoxic | actives 1.4% (n = 400,000) | AID 1347075; note: nearly all actives have a fitted effect of over 60% in size
#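 Luminescent ATP read-out (CellTiter-Glo) measures survival of drug-naive KB-3-1 cells after 72 h compound exposure at 37 °C. Titration series was screened from lowest to highest concentration, with DMSO vehicle plates as background controls.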
# HT1080 IDH1KD tx: toxicity to HT-1080 IDH1 knockdown cells (counter line). actives 2% (n = 360,000). HT-1080 IDH1 knockdown viability, ATP luminescence, 48 h. Potency, µM (top dose mostly 46.1 µM), without a hit: at the top dose activity, negative = toxicity, usual class: cytotoxic. AID 686971;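 note: 0% = DMSO wells and -100% = cell-free medium wells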
#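 After a 2 h attachment period, IDH1KD HT-1080 cells took pin-transferred compound for 48 h at 37 °C; ATP-based luminescence after 10 min room-temperature reagent incubation reported viability.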
# DT40 TDP1 no CPT: qHTS for Inhibitors of human tyrosyl-DNA phosphodiesterase 1 (TDP1): qHTS in cells in absence of CPT; DT40 Tdp1-/- hTDP1 cells, no CPT, ATP luminescence, 48 h; actives 15% (n = 420,000); Potency, µM (doses to about 46.2 µM), without a hit: at the highest dose activity change, negative = growth inhibition, most hits filed as inhibitors; note: nearly all actives have a fitted effect of over 55% in size
#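 Stably hTDP1-transfected Tdp1-null chicken DT40 cells were treated with library compounds minus camptothecin and grown for at least 48 hr at 37 °C, after which cellular ATP was quantified by luminescence.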
# HT1080NT lethal: kills 2HG-producing HT-1080-NT fibrosarcoma cells. HT-1080-NT fibrosarcoma viability, CellTiter-Glo ATP luminescence, 48 h. actives 1.6% (n = 360,000). Potency, µM (top dose mostly 46.1 µM), for the others: top-dose activity, negative = less viability, usual class: cytotoxic. AID 686970;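 note: NT is the 2HG producing partner of a matched IDH1 knockdown line; 0% = DMSO-treated cells and -100% = media-only wells without cells; nearly all actives have a fitted effect of over 55% in size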
#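 HT-1080-NT fibrosarcoma cells (2HG-overproducing), 750 cells/well in RPMI with 5% FBS, dosed after 2 h and incubated 48 h at 37C. CellTiter-Glo luminescence normalized to DMSO and no-cell wells; concentration-response curves fitted and classed.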
# TDP1 cell CPT: growth inhibition of DT40 Tdp1-/-;hTDP1 cells with camptothecin (screen for TDP1 inhibitors) | chicken DT40 Tdp1-/-;hTDP1 cells + 20 nM CPT, ATP luminescence, 48 h | actives 12% (n = 420,000) | Potency, µM (doses to about 46.2 µM), for inactives: at the top dose activity change, negative = growth inhibition, actives largely listed as inhibitors; note: nearly all actives have a fitted effect of over 55% in size
#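 Chicken DT40 Tdp1-/- cells stably complemented with human TDP1 were seeded at 400 cells/well in medium containing 20 nM camptothecin, exposed to pin-transferred compounds, and grown at 37 °C for at least 48 hr. Viability was read as ATP luminescence.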
# Active calls of the source: *; i = inactive; ? = inconclusive; nt = no result shown; ! = a repeat was not active; [ ] = dose if it differs, or a comment. Calls come from the whole dose curve; as a rule, active = well fitted curve in the direction sought with a large enough effect; inconclusive = small, poorly fitted or top-dose-only effect, or another doubt; inactive = no such curve, though single readings can be large; an effect the other way counts as inactive or inconclusive. Unless noted, % is set by controls: 0 for no effect and ±100 for the full control effect; potency is the fitted concentration of half-maximal effect.
SMILES,KB-V1 MDR tox,KB-3-1 cytotox,HT1080 IDH1KD tx,DT40 TDP1 no CPT,HT1080NT lethal,TDP1 cell CPT
c1nc(N2CCC3(CC2)OCCO3)c2c3c(sc2n1)CCCC3,i,i,-22.8%,?,-24.4%,?
CN(C)c1ccc(C(CNC(=O)c2ccccc2)N2CCc3ccccc32)cc1 (configuration not stated),i,i,nt,14.6µM*,nt,7.31µM*
COc1ccccc1-n1c(=O)c2c3c(sc2n(C)c1=O)CN(C(C)=O)CC3,i,i,nt,-3.5%,nt,13.0%
COc1ccc(NC(=O)COc2ccc(/C=C/c3cccc[n+]3C)cc2OC)cc1,?,i,-1.0%,-9.9%,9.6%,0.4%
O=C(NCCN1CCN(c2ccccc2)CC1)c1cccn2c(=O)c3ccccc3nc12,?,i,-0.8%,18.4µM*,6.6%,?
CCc1nnc2c(Nc3cc(OC)c(Cl)cc3OC)nc3ccccc3n12,i,i,nt,-29.7%,nt,?
O=C1CC(NS(=O)(=O)c2ccc([N+](=O)[O-])cc2)CN1c1ccc2c(c1)OCCO2 (configuration not stated),i,i,9.7%,-17.4%,9.1%,-11.9%
COc1ccc(C)cc1S(=O)(=O)N(CC(=O)NCc1ccc(Cl)cc1)Cc1ccccc1,?,i,?,?,?,20.6µM*
COC(=O)c1ccc2nc(C3CCCCC3)c(Cc3ccc(OC)cc3C)n2c1,i,i,-4.8%,?,1.1%,?
CCc1ccc2nc(/N=C(\N)NC(=O)c3ccccc3)nc(C)c2c1,i,i,14.9%,16.4µM*,17.6%,?
Cn1nnnc1Sc1ncnc2scc(-c3ccccc3Br)c12,i,i,nt,nt,nt,nt
COC(=O)[C@]12CCCCC=C1N(Cc1ccccc1)C(=O)[C@H](CC(=O)NCc1cccs1)C2,?,i,-13.3%,-25.8%,-2.6%,?
CC(=NO)C1CCC2C3CCC4=CC(=NO)CCC4(C)C3C(=O)CC12C (configuration not stated),i,?,-9.2%,16.4µM*,-1.4%,13µM*
COc1ccc(N(C)C(=O)C2CCCN2S(=O)(=O)c2cccc3nsnc23)c(OC)c1 (configuration not stated),i,i,6.0%,-17.0%,-3.8%,-12.6%
CCN(/C=N/S(=O)(=O)c1ccc(Cl)cc1)CC,i,i,9.6%,-15.1%,6.0%,0.8%
Cc1ccc(-n2ncc(C(=O)NCC3CCN(C4CCCC4)C3)c2C2CCN(C(=O)OC(C)(C)C)CC2)cc1 (configuration not stated),i,?,?,?,23.1µM*,?
COc1ccc(C(CC(=O)Nc2cc(OC)c(OC)c(OC)c2)N2Cc3ccccc3C2=O)cc1 (configuration not stated),nt,nt,nt,23.1µM*,nt,23.1µM*
Cc1cccc(C)c1N1C(=O)c2ccccc2NC(=O)C1C(=O)NCCOc1ccccc1 (configuration not stated),i,i,24.3%,?,12.9%,-5.4%
CNC(CC(=O)c1ccc([N+](=O)[O-])cc1)C(Cl)(Cl)Cl (configuration not stated),i,?,?,2.59µM*,?,2.31µM*
CCOC(=O)N1CCC(N2Cc3cccc(C(=O)NC(C)c4ccc5c(c4)OCCO5)c3C2=O)CC1 (configuration not stated),i,i,-1.1%,23.1µM*,-10.6%,?
COc1ccc(CNC(=O)CN2C(=O)CCn3nc(-c4ccccc4)cc32)c(OC)c1,?,i,nt,-25.7%,nt,-19.1%
O=C(/C=C/c1ccccc1)Nc1ncn[nH]1,i,i,7.94µM*,10.3µM*,11.2µM*,7.31µM*
Cc1nnc(N2CCCC(C(=O)Nc3cc(F)ccc3F)C2)c2nn(-c3ccccc3)c(C)c12 (configuration not stated),i,i,-4.2%,23.1µM*,-2.4%,13µM*
O=C(NCc1cccc(Cl)c1)c1oc(=O)c2ccccc2c1-c1ccccc1,nt,nt,nt,-0.8%,nt,4.3%
Cc1cc(C)c(OCC(=O)N(Cc2ccc(N(C)C)cc2)C2CCS(=O)(=O)C2)c(C)c1 (configuration not stated),i,i,2.5%,23.1µM*,-4.2%,-7.4%
SMILES,KB-V1 MDR tox,KB-3-1 cytotox,HT1080 IDH1KD tx,DT40 TDP1 no CPT,HT1080NT lethal,TDP1 cell CPT
CCCCOc1[nH]c2nc(-c3ccco3)n(Cc3ccco3)c(=N)c2c1C#N,?,i,11.9%,23.1µM*,8.0%,?
COC(=O)c1ccc(NC(=O)c2cc3sccc3n2C)cc1,i,i,-0.7%,?,-5.4%,29.1µM*
Cc1ncsc1CCOC(=O)c1ccc(N2CCOCC2)c([N+](=O)[O-])c1,i,i,-2.0%,16.7%,0.6%,-7.1%
CCCOc1ccc(F)cc1-c1cc(C(=O)Nc2ccc(C)c(NS(C)(=O)=O)c2)[nH]n1,23.1µM*,?,?,23.1µM*,?,16.4µM*
CC1=C(/C=C/C(C)=C/C=C/C(C)=C/C=C/C=C(C)/C=C/C=C(C)/C=C/C2=C(C)C[C@@H](O)CC2(C)C)C(C)(C)C[C@H](O)C1,nt,nt,nt,15µM*,nt,15µM*
O=C(CN1c2cccc3cccc(c23)S1(=O)=O)NC1CCCCC1,20.6µM*,i,7.8%,-20.7%,5.5%,?
CC(=O)Nc1cc(C(=O)N2CCSCC2)cc2ncn(CCc3ccccn3)c12,nt,nt,nt,-6.0%,nt,-2.8%[9.04 µM]
COc1cccc(C2Nc3ccccc3-c3nnc(SCc4ccccc4)nc3O2)c1OC (configuration not stated),i,i,nt,-45.5%,nt,?
Cn1c(=O)c2c(SCC(=O)N3CCN(c4ccccc4)CC3)nc(C3CC3)nc2n(C)c1=O,i,i,-0.1%,7.31µM*,-1.4%,13µM*
CCCCNC(=O)C[C@@H]1C[C@@]2(C(=O)OC)CCCCC=C2N(Cc2ccco2)C1=O,i,i,5.8%,?,4.4%,?
Cc1cc(C)cc(OCCSc2nc3ccc(NC(=O)COc4ccccc4)cc3s2)c1,i,i,nt,?,nt,?
Cc1cc(N/N=C/c2ccccc2O)nc(N2CCOCC2)n1,i,i,-1.9%,?,-1.7%,-27.5%

# Screens as filed in PubChem BioAssay.
